The target in assay [1] is Thyrotropin-releasing hormone receptor (Homo sapiens) (UniProt P34981). The assay is described as follows: qHTS assay to identify small molecule agonists of the thyrotropin-releasing hormone receptor (TRHR) signaling pathway (AID 1346891; calls by dose curve; note: series mostly up to about 58 µM). The method in brief: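 HEK293 cells expressing TRHR plated 18 h at 37 C/5% CO2, calcium dye-loaded 2 h at 37 C, then compound added (agonist mode); kinetic calcium fluorescence read 3 min at 1 s intervals; 15 concentrations in triplicate.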
A general note: In qHTS, concentration-response curves come from the screen itself.

The nature of assay [2]: Human pregnane X receptor (PXR) small molecule agonists, qHTS cell viability counter screen (AID 1346977). Note: nearly all actives have a fitted effect of over 50% in size. The method in brief: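 PXR-Luc HepG2 cells (2,000/well, 5% charcoal-stripped FBS) preincubated 5 hr, then exposed to compounds 24 hr at 37 C. Viability read in the same wells by CellTiter-Fluor fluorescence, reagent added at 23 hr, 1 hr incubation.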
Assay [3] is described as follows: Caspase-3/7 induction in HepG2 cells by small molecules, qHTS assay (AID 1346978). Note: nearly all actives have a fitted effect of over 15% in size. The method in brief: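 Wild-type HepG2 cells (2,000/well) were settled 5 h at 37 C, 5% CO2, then exposed to compounds in DMSO for 17 h. Caspase-3/7 activity was read by luminescence 30 min after adding Caspase-Glo 3/7 reagent at room temperature.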
Assay [4] in a line: Caspase-3/7 induction in CHO-K1 cells by small molecules, qHTS cell viability counter screen (AID 1346979). Note: nearly all actives have a fitted effect of over 35% in size. The method in brief:
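Wild-type CHO-K1 cells (1,500/well) treated with compound after 5 h plating; after 16 h at 37C, viability read as CellTiter-Fluor fluorescence following 1 h reagent incubation, in the same wells as the caspase read.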

Assay [5] can be described thus: Caspase-3/7 induction in CHO-K1 cells by small molecules, qHTS assay (AID 1346980). Note: nearly all actives have a fitted effect of over 15% in size. The method in brief:
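Wild-type cells were seeded at 1,500 per well and settled 5 hr at 37 C, 5% CO2, then exposed to DMSO-dissolved compounds for 17 hr. Caspase-Glo 3/7 reagent was added, and luminescence was read after 30min at room temperature.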

The nature of assay [6]: Caspase-3/7 induction in HepG2 cells by small molecules, qHTS cell viability counter screen (AID 1346981). Note: series mostly up to about 92 µM; nearly all actives have a fitted effect of over 30% in size. The method in brief:
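CellTiter-Fluor fluorescence measured viability in the same wells used for Caspase-Glo 3/7. HepG2 (wild type) at 2,000 cells/well were pre-incubated 5 hr, dosed, and given reagent at 16 hr, with 1 hr further at 37C.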

Assay [7] concerns the target Nuclear receptor subfamily 1 group I member 2 (Homo sapiens) (UniProt O75469). The assay is described as follows: Human pregnane X receptor (PXR) small molecule agonists, qHTS assay (AID 1346982). Note: nearly all actives have a fitted effect of over 35% in size. Note: potency is the fitted concentration of half-maximal effect. The method in brief: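 Agonist mode: luminescence from ONE-Glo after 24 h compound exposure at 37C in HepG2 cells carrying hPXR-responsive CYP3A4 luciferase, plated in charcoal-stripped serum medium 5 h beforehand.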

Assay [8] addresses Cytochrome P450 2D6 (Homo sapiens) (UniProt P10635). As to the kind of experiment: Cytochrome P450 Family 2 Subfamily D Member 6 (CYP2D6) small molecule antagonists: luciferase reporter qHTS assay (AID 1671196). Note: nearly all actives have a fitted effect of over 50% in size. Note: potency is the fitted concentration of half-maximal effect. The method in brief: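 CYP2D6 activity was followed as luminescence from its luciferin product after a 1 h NADPH-driven reaction at room temperature. Enzyme-substrate mix and compound were pre-incubated for 10 min, and the signal was read 20 min after adding detection reagent.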
For orientation: In a reporter assay the amount or activity of a reporter protein is the signal.

Assay [9] deals with Cytochrome P450 2C19 (Homo sapiens) (UniProt P33261). As to the kind of experiment: Cytochrome P450 Family 2 Subfamily C Member 19 (CYP2C19) small molecule antagonists: luciferase reporter qHTS assay (AID 1671197). Note: nearly all actives have a fitted effect of over 65% in size. Note: potency is the fitted concentration of half-maximal effect. The method in brief:
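Light output is proportional to CYP2C19 activity: proluciferin substrate is converted to luciferin, then detected by a luciferin detection reagent that also stops the 1 h, 37C NADPH-driven reaction. Ketoconazole serves as positive control.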

In assay [10] the target is Cytochrome P450 2C9 (Homo sapiens) (UniProt P11712). The assay is described as follows: Cytochrome P450 Family 2 Subfamily C Member 9 (CYP2C9) small molecule antagonists: luciferase reporter qHTS assay (AID 1671198). Note: nearly all actives have a fitted effect of over 50% in size. Note: potency is the fitted concentration of half-maximal effect. The method in brief:
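CYP2C9 activity was measured with a P450-Glo proluciferin substrate. Enzyme–substrate mix was held with compound for 10 min at room temperature, then NADPH regeneration solution was added for 1 h at 37C. Luciferin product was read as luminescence.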

In assay [11] the target is Cytochrome P450 1A2 (Homo sapiens) (UniProt P05177). As to the kind of experiment: Cytochrome P450 Family 1 Subfamily A Member 2 (CYP1A2) small molecule antagonists: luciferase reporter qHTS assay (AID 1671199). Note: nearly all actives have a fitted effect of over 50% in size. Note: potency is the fitted concentration of half-maximal effect. The method in brief: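 Luminescence from luciferin formed by CYP1A2 from a proluciferin substrate, read 20 min after detection reagent. Compound was pre-incubated 10 min with enzyme-substrate, and reaction started with NADPH regeneration solution for 1 h at room temperature; furafylline control.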

In assay [12] the target is Voltage-gated inwardly rectifying potassium channel KCNH2 (Homo sapiens) (UniProt Q12809). As to the kind of experiment: Human Ether-a-go-go-Related Gene (hERG) channel small molecule antagonists: fluorescence cell-based qHTS assay (AID 1671200). The method in brief:
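hERG-U2OS cells plated overnight at 37 C, loaded with FluxOR II dye 1 h at RT in dark; after 10 min, thallium stimulus added. Fluorescence (480/540 nm) read kinetically for 2 min at 1 s intervals.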
Background: Block of hERG is tested as a sign of cardiac risk.

For assay [13], the target named is Cytochrome P450 3A4 (Homo sapiens) (UniProt P08684). As to the kind of experiment: Cytochrome P450 Family 3 Subfamily A Member 4 (CYP3A4) small molecule antagonists: luciferase reporter qHTS assay (AID 1671201). The method in brief: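 P450-Glo CYP3A4 luminescent assay: compounds preincubated 10 min at room temperature with enzyme and proluciferin substrate, NADPH regeneration added, 1 h room-temperature reaction, stopped with luciferin detection reagent; luminescence read after 20 min. Ketoconazole positive control.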

Assay [14] addresses Nuclear receptor subfamily 1 group I member 2 (Rattus norvegicus) (UniProt Q9R1A7). The assay is described as follows: Rat pregnane X receptor (rPXR) activation by small molecules, qHTS assay (AID 1346983). Note: nearly all actives have a fitted effect of over 20% in size. Conditions: rPXR luciferase reporter cells, One-Glo luminescence, 24 h; stronger effect = higher value. The method in brief: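 Cell-based rPXR luciferase reporter assay, 2,000 cells per well, rested 5hr at 37 C before compound addition in DMSO, then 24 hr at 37 C. One-Glo reagent was added and luminescence read after 30 min at room temperature.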

Assay [15] addresses Nuclear receptor subfamily 1 group I member 2 (Homo sapiens) (UniProt O75469). As to the kind of experiment: CYP3A4 induction through human pregnane X receptor (PXR) by small molecules, qHTS assay (AID 1346984). Note: nearly all actives have a fitted effect of over 40% in size. The method in brief:
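Read-out is luminescence after One-Glo addition, following a 3 hr, 37C incubation with Luciferin-IPA CYP3A4 substrate (3uM final). Before that, compounds were on DPX-2 cells (HepG2 co-transfected with PXR element plus CYP3A4-promoter luciferase) for 24 hr at 37C.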

The target is the same in assay [16]. As to the kind of experiment: Human pregnane X receptor (PXR) activation by small molecules, qHTS assay (AID 1346985). Note: nearly all actives have a fitted effect of over 40% in size. The method in brief: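 DPX-2 cells (HepG2 co-transfected with a PXR response element and a CYP3A4-promoter luciferase construct) were seeded at 2,000 per well, rested 5 hr at 37C, then exposed to DMSO-dissolved compounds for 24 hr. Activation was read as luciferase luminescence.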

Each structure is given as a SMILES string. “And” between values parts separate entries of the source, which are not always exact repeats. Identical values can stand only once. Inconclusive results are not listed. The source holds several records for some structures; these can differ, active in one and inactive in another. The source made the active and inactive calls. Unless noted, calls come from the whole dose curve; as a rule, active = well fitted curve in the direction sought with a large enough effect in the repeat runs; inconclusive = weak or mixed curves; inactive = no such curve, though single readings can be large; an effect the other way counts as inactive or inconclusive.
% is set by controls: 0 for no effect and ±100 for the full control effect.

Sequence of Cytochrome P450 1A2 (Homo sapiens) (P05177 whole entry, looked up): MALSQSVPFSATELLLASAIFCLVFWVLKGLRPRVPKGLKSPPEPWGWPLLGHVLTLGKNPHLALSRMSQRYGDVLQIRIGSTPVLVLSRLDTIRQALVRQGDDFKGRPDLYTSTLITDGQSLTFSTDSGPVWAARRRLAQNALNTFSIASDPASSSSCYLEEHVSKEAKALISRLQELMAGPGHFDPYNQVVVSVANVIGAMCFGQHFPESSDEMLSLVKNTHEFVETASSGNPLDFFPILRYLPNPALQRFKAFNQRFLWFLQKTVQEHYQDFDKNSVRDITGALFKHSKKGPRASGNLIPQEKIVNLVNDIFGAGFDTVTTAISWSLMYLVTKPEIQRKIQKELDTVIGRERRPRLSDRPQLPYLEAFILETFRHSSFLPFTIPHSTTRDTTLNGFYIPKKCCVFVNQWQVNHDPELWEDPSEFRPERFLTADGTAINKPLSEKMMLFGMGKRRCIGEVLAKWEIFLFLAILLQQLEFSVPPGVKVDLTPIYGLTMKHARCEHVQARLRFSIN
Sequence of Cytochrome P450 3A4 (Homo sapiens) (P08684 whole entry, looked up): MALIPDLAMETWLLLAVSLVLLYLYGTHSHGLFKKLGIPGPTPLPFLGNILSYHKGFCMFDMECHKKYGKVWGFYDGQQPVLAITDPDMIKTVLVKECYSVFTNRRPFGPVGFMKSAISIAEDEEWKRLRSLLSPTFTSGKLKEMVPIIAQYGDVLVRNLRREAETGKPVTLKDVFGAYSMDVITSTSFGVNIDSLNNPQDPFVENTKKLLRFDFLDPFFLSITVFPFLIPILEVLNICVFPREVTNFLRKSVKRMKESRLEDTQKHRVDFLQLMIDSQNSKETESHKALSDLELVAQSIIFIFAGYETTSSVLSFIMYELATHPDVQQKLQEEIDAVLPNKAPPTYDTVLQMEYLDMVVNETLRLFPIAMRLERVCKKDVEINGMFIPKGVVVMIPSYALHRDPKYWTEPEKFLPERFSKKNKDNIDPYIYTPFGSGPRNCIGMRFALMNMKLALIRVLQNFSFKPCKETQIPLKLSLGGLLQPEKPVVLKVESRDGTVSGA
Sequence of Cytochrome P450 2D6 (Homo sapiens) (P10635 whole entry, looked up): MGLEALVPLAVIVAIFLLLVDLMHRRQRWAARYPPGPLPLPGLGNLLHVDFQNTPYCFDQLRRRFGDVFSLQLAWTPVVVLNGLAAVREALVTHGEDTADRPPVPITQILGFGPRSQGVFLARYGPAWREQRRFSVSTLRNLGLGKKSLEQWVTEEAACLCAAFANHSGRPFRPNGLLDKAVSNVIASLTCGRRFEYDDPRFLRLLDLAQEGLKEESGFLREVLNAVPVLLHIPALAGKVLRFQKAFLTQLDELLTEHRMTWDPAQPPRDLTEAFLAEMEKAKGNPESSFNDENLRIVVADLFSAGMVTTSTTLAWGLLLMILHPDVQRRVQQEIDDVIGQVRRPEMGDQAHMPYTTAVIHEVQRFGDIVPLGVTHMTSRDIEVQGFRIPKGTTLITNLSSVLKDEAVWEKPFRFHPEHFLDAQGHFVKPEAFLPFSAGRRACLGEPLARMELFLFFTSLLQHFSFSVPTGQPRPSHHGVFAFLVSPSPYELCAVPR
Sequence of Nuclear receptor subfamily 1 group I member 2 (Homo sapiens) (O75469 whole entry, looked up): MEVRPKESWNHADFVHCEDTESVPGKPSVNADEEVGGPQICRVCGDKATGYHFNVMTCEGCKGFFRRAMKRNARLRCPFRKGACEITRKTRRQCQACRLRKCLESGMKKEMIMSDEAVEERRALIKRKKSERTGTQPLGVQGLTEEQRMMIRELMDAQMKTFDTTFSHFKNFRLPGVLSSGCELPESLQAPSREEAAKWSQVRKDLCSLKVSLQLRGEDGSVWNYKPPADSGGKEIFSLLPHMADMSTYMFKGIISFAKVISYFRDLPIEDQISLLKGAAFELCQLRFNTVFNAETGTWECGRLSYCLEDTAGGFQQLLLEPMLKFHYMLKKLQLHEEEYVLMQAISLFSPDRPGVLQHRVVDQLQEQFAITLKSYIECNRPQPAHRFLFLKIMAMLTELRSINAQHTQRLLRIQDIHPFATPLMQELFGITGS
Sequence of Cytochrome P450 2C9 (Homo sapiens) (P11712 whole entry, looked up): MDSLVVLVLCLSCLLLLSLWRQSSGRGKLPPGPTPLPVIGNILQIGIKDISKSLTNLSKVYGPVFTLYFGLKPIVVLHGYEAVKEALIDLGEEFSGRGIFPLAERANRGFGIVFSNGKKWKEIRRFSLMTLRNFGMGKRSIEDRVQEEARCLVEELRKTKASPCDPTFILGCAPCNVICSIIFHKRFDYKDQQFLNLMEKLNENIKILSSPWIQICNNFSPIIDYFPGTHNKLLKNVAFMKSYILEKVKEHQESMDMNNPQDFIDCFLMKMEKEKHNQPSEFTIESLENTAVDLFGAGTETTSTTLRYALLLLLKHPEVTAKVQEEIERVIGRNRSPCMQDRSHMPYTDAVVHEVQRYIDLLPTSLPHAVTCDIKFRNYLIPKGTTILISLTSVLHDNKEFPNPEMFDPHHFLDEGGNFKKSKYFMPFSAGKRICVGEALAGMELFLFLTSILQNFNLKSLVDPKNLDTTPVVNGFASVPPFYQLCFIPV
Sequence of Thyrotropin-releasing hormone receptor (Homo sapiens) (P34981 whole entry, looked up): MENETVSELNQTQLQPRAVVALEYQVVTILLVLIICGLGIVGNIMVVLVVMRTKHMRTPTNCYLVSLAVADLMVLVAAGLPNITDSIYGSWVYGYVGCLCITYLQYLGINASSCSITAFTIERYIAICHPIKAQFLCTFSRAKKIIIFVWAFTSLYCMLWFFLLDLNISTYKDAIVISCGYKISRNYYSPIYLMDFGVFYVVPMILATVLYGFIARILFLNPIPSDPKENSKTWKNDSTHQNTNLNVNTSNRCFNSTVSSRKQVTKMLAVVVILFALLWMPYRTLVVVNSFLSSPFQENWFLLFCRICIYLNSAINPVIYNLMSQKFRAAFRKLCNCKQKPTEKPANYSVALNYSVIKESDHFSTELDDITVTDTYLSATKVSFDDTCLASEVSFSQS
Sequence of Voltage-gated inwardly rectifying potassium channel KCNH2 (Homo sapiens) (Q12809 whole entry, looked up): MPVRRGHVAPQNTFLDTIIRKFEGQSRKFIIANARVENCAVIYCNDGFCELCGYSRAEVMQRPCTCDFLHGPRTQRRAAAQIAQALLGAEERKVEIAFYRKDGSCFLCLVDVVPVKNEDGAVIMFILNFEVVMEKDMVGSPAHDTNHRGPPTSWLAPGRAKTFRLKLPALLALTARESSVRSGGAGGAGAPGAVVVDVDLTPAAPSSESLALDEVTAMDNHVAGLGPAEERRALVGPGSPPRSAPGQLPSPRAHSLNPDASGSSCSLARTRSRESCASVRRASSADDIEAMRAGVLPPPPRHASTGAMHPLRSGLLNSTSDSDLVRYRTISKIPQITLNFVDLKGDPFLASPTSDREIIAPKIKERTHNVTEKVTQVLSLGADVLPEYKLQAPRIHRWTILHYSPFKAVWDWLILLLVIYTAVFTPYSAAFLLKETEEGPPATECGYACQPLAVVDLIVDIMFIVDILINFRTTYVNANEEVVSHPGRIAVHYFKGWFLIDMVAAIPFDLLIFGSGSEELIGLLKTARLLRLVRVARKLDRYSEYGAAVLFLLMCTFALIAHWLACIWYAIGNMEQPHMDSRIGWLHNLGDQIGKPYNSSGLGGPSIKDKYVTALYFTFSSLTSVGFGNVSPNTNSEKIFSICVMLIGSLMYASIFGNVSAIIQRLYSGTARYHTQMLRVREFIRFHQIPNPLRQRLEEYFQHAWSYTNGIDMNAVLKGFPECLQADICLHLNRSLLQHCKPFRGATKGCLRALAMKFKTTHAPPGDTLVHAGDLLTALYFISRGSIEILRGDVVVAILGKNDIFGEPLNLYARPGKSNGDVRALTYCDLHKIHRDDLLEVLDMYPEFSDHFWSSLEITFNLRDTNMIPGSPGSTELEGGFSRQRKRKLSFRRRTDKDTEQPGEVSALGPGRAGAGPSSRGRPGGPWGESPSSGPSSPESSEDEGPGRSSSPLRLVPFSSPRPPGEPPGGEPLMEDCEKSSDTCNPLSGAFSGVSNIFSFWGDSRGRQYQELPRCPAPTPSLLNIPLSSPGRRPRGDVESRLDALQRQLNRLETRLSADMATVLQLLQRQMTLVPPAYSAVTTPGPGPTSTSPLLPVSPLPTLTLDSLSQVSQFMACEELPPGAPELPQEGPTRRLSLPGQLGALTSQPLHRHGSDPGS
Sequence of Cytochrome P450 2C19 (Homo sapiens) (P33261 whole entry, looked up): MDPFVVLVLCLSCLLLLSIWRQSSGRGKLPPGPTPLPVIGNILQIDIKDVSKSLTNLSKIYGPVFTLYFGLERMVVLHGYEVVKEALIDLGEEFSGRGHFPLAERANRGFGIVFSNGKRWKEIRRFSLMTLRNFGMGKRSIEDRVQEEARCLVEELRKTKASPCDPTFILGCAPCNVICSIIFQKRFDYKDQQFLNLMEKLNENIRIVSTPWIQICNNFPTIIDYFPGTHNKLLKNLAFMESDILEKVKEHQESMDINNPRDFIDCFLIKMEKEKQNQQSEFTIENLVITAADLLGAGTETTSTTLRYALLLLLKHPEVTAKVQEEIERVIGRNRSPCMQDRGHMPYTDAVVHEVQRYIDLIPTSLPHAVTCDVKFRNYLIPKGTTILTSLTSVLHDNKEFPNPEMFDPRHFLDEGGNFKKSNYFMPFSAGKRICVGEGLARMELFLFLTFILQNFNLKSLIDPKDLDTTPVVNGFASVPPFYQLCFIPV
Sequence of Nuclear receptor subfamily 1 group I member 2 (Rattus norvegicus) (Q9R1A7 whole entry, looked up): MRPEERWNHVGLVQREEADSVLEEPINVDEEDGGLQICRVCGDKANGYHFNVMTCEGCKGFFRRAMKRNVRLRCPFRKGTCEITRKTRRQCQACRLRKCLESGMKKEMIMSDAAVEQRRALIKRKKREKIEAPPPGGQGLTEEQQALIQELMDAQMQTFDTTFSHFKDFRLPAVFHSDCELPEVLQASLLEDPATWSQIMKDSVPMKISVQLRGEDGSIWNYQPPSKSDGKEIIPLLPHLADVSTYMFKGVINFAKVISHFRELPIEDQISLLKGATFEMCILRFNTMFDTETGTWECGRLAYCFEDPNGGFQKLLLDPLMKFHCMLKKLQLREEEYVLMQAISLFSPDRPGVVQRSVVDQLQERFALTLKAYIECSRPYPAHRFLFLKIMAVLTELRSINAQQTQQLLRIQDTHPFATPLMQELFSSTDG

Consider `CCO[Si](CCC#N)(OCC)OCC`, for which the result in assay [1] and in assay [5] was inactive. Further, the Potency entry in assay [2], in [3], in [4], in assay [6], in [7] and in assay [8] was “inactive” in each case. Besides, the Potency result in [9], in [10], in assay [11], in assay [12] and in assay [13] was “inactive” each time.

In the case of `CC(=O)OCc1ccccc1`, the result in assay [1] and in assay [5] was inactive. Moreover, the Potency result in assay [2], in [3], in assay [4], in assay [6], in assay [7] and in assay [8] was “inactive” throughout. Besides, the Potency result in assay [9], in [10], in assay [11], in [12] and in assay [13] was “inactive” each time.

Consider `CC(=O)Oc1ccc(C)cc1`, for which the compound was called inactive in assay [1], in assay [5] and in assay [16]. Besides, the Potency result in assay [2], in [3], in assay [4], in assay [6], in [7] and in [15] was “inactive” each time. Besides, the Potency result in assay [8], in assay [9], in assay [10], in assay [11], in assay [12] and in assay [13] was “inactive” each time. The max activation in assay [14] was -1.62% (inactive).

Consider `CCCCCCO`, for which the outcome in assay [1] and in assay [5] was inactive. Moreover, the Potency entry in assay [2], in assay [3], in assay [4], in assay [6], in assay [7] and in assay [8] was “inactive” in each case. The Potency result in [9], in assay [10], in [11], in assay [12] and in assay [13] was “inactive” throughout.

Regarding `C=CC(=O)OCCC(=O)O`, the outcome in [1] and in [5] was inactive. Besides, the Potency result in assay [2], in [3], in assay [4], in [6], in assay [7] and in [10] was “inactive” each time. Also, the Potency entry in assay [12] and in [13] was “inactive” throughout. Also, the Potency is 23.2 µM (active) and inactive in assay [8]; 104 µM (active) and inactive in [9].

In the case of `CCCCC(C=O)CC` (stereo not drawn), the outcome in [1] and in assay [5] was inactive. The Potency entry in [2], in assay [3], in assay [4], in assay [6], in assay [7] and in [8] was “inactive” in each case. For the same compound, the Potency entry in assay [9], in assay [10], in [11], in assay [12] and in assay [13] was “inactive” each time.

As to `CC(CCl)OP(=O)(OC(C)CCl)OC(C)CCl` (stereo not drawn), the outcome in assay [1] and in [5] was inactive. Moreover, the Potency entry in [2], in assay [3], in assay [4], in assay [6], in [8] and in assay [12] was “inactive” in each case. Besides, the Potency in assay [7] is 36.3 µM (active); in assay [9], 35.7 µM (active) and 21.1 µM (active); in assay [10] it was 40 µM (active) and 59.5 µM (active); in [11] it was 28.3 µM (active) and 14.9 µM (active).

Regarding `C=CCCCCCCCCC(=O)O`, the call in assay [1], in [5] and in assay [16] was inactive. Also, the Potency entry in assay [2], in assay [3], in [4], in assay [6], in assay [7] and in assay [15] was “inactive” throughout. The Potency result in assay [8], in assay [9], in [11], in [12] and in assay [13] was “inactive” throughout. In addition, in assay [14], the max activation is -1.23% (inactive). Besides, the Potency in assay [10] was 39.9 µM (active).
